According to the supplement of paper PMC6555819:

tested on: PPARg homodimer (NR concentration 180 nM); assay: PBM binding z-score (relative to random genomic background probes); higher = stronger binding; sequences stand for … in GC…GCGATTGACAGCGTAGAATGAAGG
How it was run: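 Each nuclear receptor dimer, without ligand, was incubated for 1 h on custom Agilent 4×180K protein-binding microarrays. Binding was detected with antibodies against each partner (one per run), and scanned fluorescence was regression-normalized. The binding z-scores are referenced to random human genomic background probes.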

Compared with CGTCCAAGGTCATAGGAGATCAGTGAAGACAGAT, CCTTACGGGTCAAGGCTATAGCACGGGTGGTACG is lower in PBM binding z-score: 2.99 for the first, 1.08 for the second.

Going from CGAACGAGGGCATGAGTTGATAGCAAATGCCGAT to CCAGACAGGTGAGAAGGTAACTCCGCCTCGATTA, the PBM binding z-score rises from -0.0859 to 0.567.

Going from TCTACTAGTTGATTAGGGCAACCGAAACAGCGGA to GAGACAGGGTCAAGGCCAGAGTACGCGTATTGAT, the PBM binding z-score rises from -0.343 to 2.

Going from TCTAGTTGGTCACGGAGGTCACTCACGACGGGTA to CTCGAAAGGTCGGTTGAGGTGTGTATACGGATAA, the PBM binding z-score falls from 2.5 to 0.679.

Compared with CCTACTGGGCCATTCAGAGTTCATTGATCATATG, CAGCCTAGGTTAGGGCCAGTATAGGAGGAACGTT is lower in PBM binding z-score: 0.849 for the first, -1.26 for the second.

Compared with GCGACTGGGGCCAAGCAGGTTACCATAAGGTTGG, CGAACGAGGGCATGAGTTGATGGCAAATGCCGAT is higher in PBM binding z-score: -0.242 for the first, -0.031 for the second.

Compared with GGAACGATGGCAAGTTGATAGCAGAGTTTGATGG, CGTCCAAGGTCAAAGGTCAGTCAAGAGATGACGG is higher in PBM binding z-score: -1.16 for the first, 2.8 for the second.

Compared with CGTCCAAGGTCAAAGGTCAGTGCAGAGATGACGG, CCTTCTGGGCCAAAGGTCATTGATTCCAATGCTC is lower in PBM binding z-score: 4.31 for the first, 2.95 for the second.

Compared with TTTTGTAGATCAAGCAGGTTAAGAAAGCCTGAGT, AAGACAGGGTCATCGTAGGCCAGAGTACGCACAG is higher in PBM binding z-score: 0.487 for the first, 1.25 for the second.

Going from GCTAGCAGGCCATTTAGGTCACTCAATGACGGGC to AATACAGGGTCACTAGGCCAGAGTTGGTACGAAT, the PBM binding z-score rises from -0.0591 to 2.23.

Going from TCATATAGGTAATACAGGTGAAAGTGGGCATCTA to CGAACTAGGTCTAGGACAGTGAATCTCCGCACGC, the PBM binding z-score falls from 1.79 to -0.583.

First: GCATATAGGTAATACCAGGTGAAAGTCCGATTGT
Second: TCAGAAAGGTGAAGGTAACTCAGGTACGCAGTCG
The PBM binding z-score of the first is lower: 0.56 for the first, 0.958 for the second.

Compared with GGAACGAGGGCATACGAGTTGATAGCATGGCGAT, AGAATGAGGTTACCGAAGATCAGGGAAACGCTTG is higher in PBM binding z-score: 0.0813 for the first, 0.444 for the second.

Going from CCGACTGGGGCAGAAAGGTAACCATACCATCCGG to AGTCACAGTTCACTAGGTAACGTAAGATTCAGCT, the PBM binding z-score rises from 0.0459 to 1.05.

First: GATCGGAGGACAAGGTCAGAGCTTTGTCCGTAGA
Second: CTCGAAAGGTCGGTTGAGGCGAGTATACGGATAA
The PBM binding z-score of the first is lower: 0.29 for the first, 0.331 for the second.

Compared with ACAGACAGGTGTTGAAGGTAACTCAGGCTATCAT, GTACCAAGGTGAATAGGTCATTGATGAGTAGGCG is higher in PBM binding z-score: -0.0576 for the first, 4.15 for the second.

First: AGAATAAGGTTATTAAGATCAGGGAATTGCGGTC
Second: ATTTCTAGGTAAAGATAGTTCAGTGAATGCAAAT
The PBM binding z-score of the first is lower: 1.04 for the first, 1.56 for the second.

Compared with CGAACTAGGTCAAGGACTGTGAATCTCCGCACGC, TCTTGTAGATCAACAGGAGGTTAAGAATGATCGA is lower in PBM binding z-score: 1.34 for the first, 0.581 for the second.

Going from CGTCCAAGGTCAATGCTTGGTCAGTGAAAGCATT to CCTATTAGTCGACCATAAGGGCAACCGAAGCTCG, the PBM binding z-score falls from 3.32 to 0.749.

First: TATACAGGGTCAAAGGCGAGAGTACGAATGTCGA
Second: TCTTGTAGATCAATAGAGGTTAAGGAAGTGCGCT
The PBM binding z-score of the first is higher: 2.22 for the first, 0.732 for the second.
